Here are results for 14 compounds from PubChem BioAssay.

Calls of active or inactive are those of the source.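 The calls were made as follows, unless noted: active = fluorescence slope higher than the sample average by over 3 SD (cut at about -0.22 in these data, passing the limit was not always enough); inactive = the rest.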 Where a SMILES comes first, the peptide text is derived from it.

Test [1] is described as follows: inhibitors of TNFa-induced NFkB p65 translocation, primary screen, imaging, HUVEC, MLSMR starter and 10KST1 sets (AID 438;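 active = inhibition above 20% together with a positive visual image hit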;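 also: compound added about 3h40 before a 20 min TNFalpha stimulation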;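 as to inhibition: signal is the nuclear over cytoplasmic p65 intensity ratio per well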). The following applies: HUVEC TNFa-induced p65 nuclear translocation; cell count: measured here: nuclei count (cytotoxicity indicator), at 2.08 µM; inhibition: at 2 µM, stronger effect = higher value, 0% TNFa-plus-vehicle, 100% no-TNFa wells.
The nature of test [2]: reduction of polyQ htt aggregates in cells – imaging, exon1htt(103Q)mCFP cells, high-content imaging, primary screen (AID 483;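 active = visual image review flags a hit and inhibition of aggregation exceeds 20%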;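 also: compound exposure lasted 3 days before fixation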;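 as to nuclei count: percent of the per-plate median nuclei count of sample wells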). The following applies: exon1htt(103Q)mCFP cell line, aggregate imaging, at 2 µM; inhibition of aggregation: stronger effect = higher value; nuclei count: measured here: cell count, toxicity.
The nature of test [3]: endothelial E-selectin expression blockers – imaging, HUVEC, immunofluorescence, MLSMR starter and 10KST1 sets, primary screen (AID 487;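 active = visually confirmed hit in the image check and inhibition above 20%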;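 as to inhibition: signal is fraction of cell area covered by stained E-selectin grains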;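 as to nuclei count: 100% = median nuclei count of all wells on the same plate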). The note with it: HUVEC TNFalpha-induced E-selectin immunofluorescence imaging, at 2 µM; inhibition: stronger effect = higher value; nuclei count: measured here: cell number, toxicity.
The target in test [4] is Voltage-gated potassium channel subunit beta-2 (Rattus norvegicus) (UniProt P62483). The test is described as follows: inhibitors of rat Kvbeta2 reductase activity – biochemical, NADPH fluorescence, primary screen (AID 622).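 Also: slope of raw intensity against log time taken from 70 to 1610 s.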 The note with it: recombinant KvBeta, 4-cyanobenzaldehyde reduction, at 10 µM, stronger effect = higher value.
Voltage-gated potassium channel subunit beta-2 (Rattus norvegicus), sequence (P62483 whole entry, looked up): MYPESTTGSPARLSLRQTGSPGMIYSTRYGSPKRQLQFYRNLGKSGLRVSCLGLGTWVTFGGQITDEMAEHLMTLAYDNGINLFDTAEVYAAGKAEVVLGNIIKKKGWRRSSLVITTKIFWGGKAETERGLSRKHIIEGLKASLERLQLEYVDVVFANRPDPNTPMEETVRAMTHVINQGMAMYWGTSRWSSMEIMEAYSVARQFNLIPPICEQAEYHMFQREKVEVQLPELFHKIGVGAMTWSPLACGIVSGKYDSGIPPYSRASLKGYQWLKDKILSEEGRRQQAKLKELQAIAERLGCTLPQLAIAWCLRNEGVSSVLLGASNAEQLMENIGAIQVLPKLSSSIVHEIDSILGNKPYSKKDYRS
Test [5] shares this target. The test is described as follows: enhancers of rat Kvbeta2 NADPH turnover – biochemical, NADPH fluorescence, primary screen (AID 623;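 active = NADPH fluorescence slope more negative than the mean of all samples by about 3 SD, 99.7% confidence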;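 also: fluorescence intensity change per second fitted from 20 to 320 s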). The following applies: Recombinant KvBeta, NADPH fluorescence decrease slope, 10 min; at 10 µM; stronger effect = lower value.
For test [6], the target named is Alpha-2C adrenergic receptor (Homo sapiens) (UniProt P18825). The test is described as follows: compounds altering alpha2C-coupled GIRK flux – cell-based, HEK293 alpha2C/GIRK1/2, thallium flux, primary screen (AID 624;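 active = fluorescence slope after compound addition differing from the mean of all screened samples at 99.7% confidence, in either direction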;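 also: slope of fluorescence ratio to pre-addition baseline per second over 15 to 24 s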). The following applies: thallium flux BTC fluorescence, at 10 µM, actives lie on both sides.
Alpha-2C adrenergic receptor (Homo sapiens), sequence (P18825 whole entry, looked up): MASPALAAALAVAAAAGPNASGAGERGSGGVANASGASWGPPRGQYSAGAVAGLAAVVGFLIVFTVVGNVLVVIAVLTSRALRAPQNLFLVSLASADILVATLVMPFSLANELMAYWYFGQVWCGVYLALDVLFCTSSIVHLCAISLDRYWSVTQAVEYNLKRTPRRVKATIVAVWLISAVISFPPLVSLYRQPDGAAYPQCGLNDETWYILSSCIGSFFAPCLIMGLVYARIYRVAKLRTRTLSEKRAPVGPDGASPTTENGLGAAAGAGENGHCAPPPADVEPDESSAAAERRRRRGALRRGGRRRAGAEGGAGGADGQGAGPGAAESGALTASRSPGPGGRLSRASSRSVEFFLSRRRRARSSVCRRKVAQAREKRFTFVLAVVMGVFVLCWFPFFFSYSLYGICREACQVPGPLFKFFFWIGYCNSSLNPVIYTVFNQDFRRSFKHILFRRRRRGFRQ
Test [7] in a line: blockers of RIG-like receptor reporter activation – cell-based, Sendai virus stimulus, luciferase, 10K MLSCN set, TLR/RLR signaling modifier project, primary screen (AID 602276;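 active = inhibition at or above 50% at 10 µM; inactive = inhibition below 50%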;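 also: firefly luciferase from ISG56 promoter only with Renilla not read in this screen; 0% = Sendai virus plus DMSO and 100% = medium plus DMSO without virus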). The note with it: HEK293 RL24 IRF3 luciferase reporter, at 10 µM, stronger effect = higher value.
Test [8] in a line: TLR3 IRF3 reporter activation blockers – cell-based, poly I:C stimulus, luciferase, 10K MLSCN set, primary screen (AID 602277;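 active = inhibition of the reporter signal at or above 50%; inactive = inhibition below 50%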). The following applies: HEK293-TLR3 RL24 IRF3 luciferase reporter, at 10 µM, stronger effect = higher value.

Turning to `O=c1ccc2cc3c([nH]c4ccc(Br)cc43)oc-2c1O`, the cell count in test [1] was 447. The inhibition is 4.7% (inactive) in test [1], -84.7% (inactive) in test [3], 11.2% (inactive) in test [7] and 24.2% (inactive) in test [8]. Besides, the inhibition of aggregation in test [2] is -0.5% (inactive). Also, the nuclei count is 111% in test [2] and 109% in test [3]. The fluorescence slope in test [4] is -0.596 (inactive). Moreover, in test [5], the NADPH fluorescence slope is -5.1e-05 (inactive). The slope in test [6] is 0.00638 (inactive).
Turning to `Cc1nn(-c2ccccc2)c(C)c1/C=N/O`, the cell count in test [1] was found to be 739. Also, the inhibition in test [1] was -3.9% (inactive); in test [3] it was 25% (inactive); in test [7], -8.9% (inactive); in test [8], -14.8% (inactive). The inhibition of aggregation in test [2] is -3.1% (inactive). In addition, the nuclei count in test [2] was 93.7%; in test [3], 94.2%. Further, the fluorescence slope in test [4] is -0.446 (inactive). Moreover, the NADPH fluorescence slope in test [5] is 2.9e-05 (inactive). Besides, in test [6], the slope is 0.00603 (inactive).
In the case of `O=C(CCN1CCc2ccccc2C1)Nc1ccc2c(c1)OCO2`, the cell count in test [1] is 413. For the same compound, the inhibition in test [1] was 2.9% (inactive); in test [3] it was -84.4% (inactive); in test [7], 6.95% (inactive); in test [8], 14.1% (inactive). Moreover, in test [2], the inhibition of aggregation is 14.5% (inactive). Further, the nuclei count in test [2] is 96.1%; in test [3], 110%. Besides, the fluorescence slope in test [4] was -0.542 (inactive). In addition, the NADPH fluorescence slope in test [5] was -1.3e-05 (inactive). Further, the slope in test [6] is 0.00425 (inactive).
As to `COc1ccc(NC(=O)N2CCN(c3nc(-c4cccc(OC)c4)cs3)CC2)cc1`, the cell count in test [1] was 564. Besides, the inhibition is -7.5% (inactive) in test [1], -23.1% (inactive) in test [3], 2.91% (inactive) in test [7] and -56.5% (inactive) in test [8]. For the same compound, the inhibition of aggregation in test [2] was 8.8% (inactive). In addition, the figures for the nuclei count in test [2] and in test [3] were 93.9% and 104%, respectively. For the same compound, in test [4], the fluorescence slope was -0.478 (inactive). In test [5], the NADPH fluorescence slope is -3.3e-05 (inactive). In addition, the slope in test [6] was 0.0039 (inactive).
With `CCc1ccccc1NC(=O)c1ccoc1C`, the cell count in test [1] is 399. In addition, the inhibition is 2.4% (inactive) in test [1], -12.3% (inactive) in test [3], 13.9% (inactive) in test [7] and 17.6% (inactive) in test [8]. Moreover, the inhibition of aggregation in test [2] is 0.7% (inactive). Further, the results for the nuclei count in test [2] and in test [3] were 97.9% and 99.5%, respectively. In addition, the fluorescence slope in test [4] was -0.493 (inactive). Moreover, in test [5], the NADPH fluorescence slope was -5.8e-05 (inactive). Further, in test [6], the slope was 0.00456 (inactive).
As for `CC1CCc2c(sc(N)c2C(N)=O)C1` (centres undefined), the cell count in test [1] turned out to be 722. For the same compound, the inhibition in test [1] was -4.4% (inactive); in test [3], 16.5% (inactive); in test [7], 5.07% (inactive); in test [8], 6.01% (inactive). In addition, the inhibition of aggregation in test [2] was 6.1% (inactive). Also, the figures for the nuclei count in test [2] and in test [3] were 88.3% and 98.4%, respectively. The fluorescence slope in test [4] is -0.371 (inactive). For the same compound, the NADPH fluorescence slope in test [5] is -1.7e-06 (inactive). Moreover, the slope in test [6] is 0.00501 (inactive).
In the case of `CCOC(=O)N1CCN(c2c(NCCCOC(C)C)c(=O)c2=O)CC1`, in test [1], the cell count is 642. Besides, the inhibition in test [1] was -1.6% (inactive); in test [3], 27.9% (inactive); in test [7], 7.84% (inactive); in test [8], 16% (inactive). In test [2], the inhibition of aggregation is -10.2% (inactive). Also, the results for the nuclei count in test [2] and in test [3] were 109% and 122%, respectively. Further, in test [4], the fluorescence slope was -0.513 (inactive). Moreover, the NADPH fluorescence slope in test [5] was -2.4e-05 (inactive). For the same compound, the slope in test [6] is 0.00694 (inactive).
For `Cc1ccc(C)c(N2CCN(C(=O)c3cc4ccccn4n3)CC2)c1`, the cell count in test [1] came out at 584. For the same compound, the inhibition in test [1] is -2.9% (inactive); in test [3], -31.8% (inactive); in test [7], -3.21% (inactive); in test [8], 21.6% (inactive). The inhibition of aggregation in test [2] was -16.9% (inactive). The nuclei count in test [2] was 103%; in test [3], 118%. Further, the fluorescence slope in test [4] was -0.615 (inactive). Besides, the NADPH fluorescence slope in test [5] is -2.1e-05 (inactive). Besides, the slope in test [6] is 0.00707 (inactive).
As for `CN(C)S(=O)(=O)c1cccc(C(=O)Nc2cccnc2)c1`, the cell count in test [1] was determined as 294. The inhibition in test [1] was 10.1% (inactive); in test [3] it was -79.6% (inactive); in test [7], 16.5% (inactive); in test [8], 10.8% (inactive). The inhibition of aggregation in test [2] was 0% (inactive). For the same compound, the nuclei count stood at 103% in test [2] and 128% in test [3]. In test [4], the fluorescence slope is -0.407 (inactive). The NADPH fluorescence slope in test [5] was -5.9e-05 (inactive). Also, the slope in test [6] was 0.00527 (inactive).
In the case of `CN(C)S(=O)(=O)c1ccc(Oc2ccc(S(=O)(=O)N(C)C)cc2)cc1`, in test [1], the cell count came to 273. The inhibition was -4.4% (inactive) in test [1], 8.2% (inactive) in test [3], -5.78% (inactive) in test [7] and -20.3% (inactive) in test [8]. Also, the inhibition of aggregation in test [2] is -0.5% (inactive). Also, the nuclei count in test [2] was 89.3%; in test [3] it was 80.6%. The fluorescence slope in test [4] was -0.42 (inactive). Besides, the NADPH fluorescence slope in test [5] was 3.1e-05 (inactive). For the same compound, the slope in test [6] was 0.00921 (inactive).
Turning to `CC(C)=CC(=O)N1CCCc2ccccc21`, the cell count in test [1] came to 308. The inhibition in test [1] was -2.8% (inactive); in test [3] it was 3.3% (inactive); in test [7] it was 16.7% (inactive); in test [8], 17% (inactive). Besides, the inhibition of aggregation in test [2] was -5.5% (inactive). Moreover, the values for the nuclei count in test [2] and in test [3] were 84.6% and 96.7%, respectively. Further, the fluorescence slope in test [4] is -0.606 (inactive). For the same compound, the NADPH fluorescence slope in test [5] was -2.8e-05 (inactive). In addition, the slope in test [6] is 0.00337 (inactive).
Turning to `CSc1nc(N)nc(SCCS(=O)(=O)c2ccc(Cl)cc2)c1C#N`, in test [1], the cell count was determined as 401. Besides, the inhibition in test [1] was 2.8% (inactive); in test [3] it was -48% (inactive); in test [7] it was 5.62% (inactive); in test [8], 12.8% (inactive). For the same compound, the inhibition of aggregation in test [2] was 24.9% (inactive). Moreover, the nuclei count in test [2] is 95.8%; in test [3], 113%. Further, the fluorescence slope in test [4] was -0.442 (inactive). Also, the NADPH fluorescence slope in test [5] was -2.1e-05 (inactive). In addition, the slope in test [6] was 0.00602 (inactive).
As to `Nc1nc(-c2ccc(Cl)cc2)nn1C(=O)c1cccnc1`, the cell count in test [1] worked out at 293. Moreover, the inhibition in test [1] was 4.2% (inactive); in test [3], 40.8% (inactive); in test [7] it was -0.966% (inactive); in test [8], -2.82% (inactive). The inhibition of aggregation in test [2] is -4.2% (inactive). For the same compound, the nuclei count in test [2] is 96.8%; in test [3], 105%. Further, the fluorescence slope in test [4] was -0.397 (inactive). For the same compound, the NADPH fluorescence slope in test [5] was 6.7e-06 (inactive). Moreover, the slope in test [6] is 0.00507 (inactive).
Take `CC(=O)NC(C(=O)NCC(N)=O)C(C)C` (centres undefined) (HELM PEPTIDE1{[ac].[CC(C)C(N[*:1])C(=O)[*:2]].G.[am]}$$$$V2.0): the cell count in test [1] turned out to be 517. Also, the inhibition in test [1] was -15.2% (inactive); in test [3], 9.9% (inactive); in test [7], -3.54% (inactive); in test [8] it was -10.4% (inactive). For the same compound, the inhibition of aggregation in test [2] is -13.6% (inactive). Further, the nuclei count in test [2] was 89.2%; in test [3], 109%. The fluorescence slope in test [4] was -0.59 (inactive). Also, the NADPH fluorescence slope in test [5] was -3.6e-05 (inactive). The slope in test [6] was 0.00838 (inactive).
